# From ChEMBL document CHEMBL1961873, “Compounds: GSK PKIS; Assays: Nanosyn kinase panel” (2012)
# Target: T1, Testis-specific serine/threonine-protein kinase 1 (Homo sapiens) (UniProt Q9BXA7)
# T1 sequence (whole entry): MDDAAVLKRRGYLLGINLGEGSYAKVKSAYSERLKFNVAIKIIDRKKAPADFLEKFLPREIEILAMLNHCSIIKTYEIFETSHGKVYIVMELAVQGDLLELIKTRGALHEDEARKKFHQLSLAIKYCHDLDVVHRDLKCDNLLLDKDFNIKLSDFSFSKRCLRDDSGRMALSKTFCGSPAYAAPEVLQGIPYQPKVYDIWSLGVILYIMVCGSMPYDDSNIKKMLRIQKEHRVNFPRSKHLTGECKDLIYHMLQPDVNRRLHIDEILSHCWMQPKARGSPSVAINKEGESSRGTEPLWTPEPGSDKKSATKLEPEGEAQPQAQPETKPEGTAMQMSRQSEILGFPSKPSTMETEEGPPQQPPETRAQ
# Conditions: at 1 µM
# 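Further: reported value is the mean inhibition, from the GSK PKIS kinase screening panel.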
row,SMILES,inhibition [%]
1,NC(=O)c1cc(-c2ccncc2)cc(-c2ccccc2)c1N,5.71
2,COc1cc2ncn(-c3cc(OCc4cccs4)c(C(N)=O)s3)c2cc1OC,8.81
3,COc1ccc(C2=C(N3CCc4ccccc43)C(=O)NC2=O)cc1,6.13
4,NS(=O)(=O)c1ccc(N/N=C2\C(=O)Nc3ccc(C(=O)NCCCn4ccnc4)cc32)cc1,13.3
5,O=C(Nc1n[nH]c2nc(-c3ccc(O)cc3)c(Br)cc12)C1CC1,5.96
6,Clc1ccc(CNc2nccc(-c3cnn4ncccc34)n2)cc1,-0.65
7,CS(=O)(=O)CCNCc1ccc(-c2ccc3ncnc(Nc4ccc(OCc5ccccc5)c(Br)c4)c3c2)o1,2.53
8,c1ccc(Oc2ccc(Nc3ncc(-c4ccccc4)o3)cc2)cc1,1.56
9,Cc1ccc(NC(=O)c2ccoc2)cc1-c1ccc(C(=O)NCC2CC2)cc1,3.27
10,C/C(Nc1ccc(S(N)(=O)=O)cc1)=C1/C(=O)Nc2ccccc21,5.46
11,Fc1ccc(-c2c(-c3ccncc3)nc3n2CCS3)cc1,2.91
12,O=C(Nc1ccc(Oc2ccc3[nH]c(NC(=O)c4ccccc4)nc3c2)cc1)Nc1cc(C(F)(F)F)ccc1F,0.69
13,O=C1NC(=O)C(c2cccc(Cl)c2)=C1Nc1ccc(Cl)c(C(=O)O)c1,4.16
14,NS(=O)(=O)c1ccc(Nc2cc(-c3ccc(O)c(F)c3)n[nH]2)cc1,-0.04
15,COC(=O)Nc1nc2ccc(Sc3ccc(NC(=O)Nc4cc(C(F)(F)F)ccc4F)cc3)cc2[nH]1,-2.84
16,Cc1nnc(-c2ccc(C)c(-c3ccc(C(=O)NCc4ccc(Cl)cc4)cc3)c2)o1,4.33
17,COc1ccc2ncn(-c3cc(O[C@H](C)c4ccccc4Cl)c(C(N)=O)s3)c2c1,2.54

row,SMILES,inhibition [%]
1,COc1cc(N2CCN(C(C)C)CC2)ccc1Nc1nc(Nc2ccc(F)cc2C(=O)NC[C@@H](O)CO)c2cc[nH]c2n1,84.9
2,NS(=O)(=O)c1ccc(N/N=C2\C(=O)Nc3ccc(-c4cnco4)cc32)cc1,12.4
3,CN1CCN(CCCNc2nc3ccc(Oc4ccc(NC(=O)Nc5cc(C(F)(F)F)ccc5F)cc4)cc3[nH]2)CC1,-0.16
4,Fc1ccc(-c2ncn(C3CCNCC3)c2-c2ccnc(Oc3ccc(Oc4ccccc4)cc3)n2)cc1,4.2
5,COc1cc(Nc2ncc3c(C)nc(-c4cccc(Oc5ccccc5)c4)n3n2)cc(OC)c1OC,5.53
6,CCc1ccc(Oc2nccc(-c3c(-c4ccc(F)cc4)ncn3C3CCNCC3)n2)cc1,5.22
7,Cc1ccc(C(=O)NC(C)C)cc1-c1ccc(C(=O)NCC2CC2)cc1,-1.52
8,COc1cccc(-n2cnc3c(N/N=C/c4ccncc4)ncnc32)c1,5.32
9,Fc1ccc(-c2ncn(C3CCNCC3)c2-c2ccnc(Oc3ccc4c(c3)OCO4)n2)cc1,4.17
10,O=C(NCC1CC1)c1ccc(-c2cccc(C(=O)NC3CC3)c2)cc1,-0.94
11,C#Cc1cccc(Nc2ncnc3ccc(OCCCCNCCS(C)(=O)=O)cc23)c1,6.34
12,NCc1ccc(-n2c(-c3nonc3N)nc3cnccc32)cc1,32.2
13,O=C(Nc1n[nH]c2cc(-c3ccccc3)ccc12)C1CC1,2.02
14,CCS(=O)(=O)c1ccc(OC)c(Nc2ncc(-c3cccc(-c4ccccc4F)c3)o2)c1,-0.72
15,CNC(=O)c1cncc(/C=C/c2c(C)cccc2C)c1,-1.47
16,CCC(=O)Nc1ccc(C)c(-c2ccc(C(=O)NCC3CC3)cc2)c1,3.59
17,c1ccc(-c2n[nH]cc2-c2ccnc(-c3ccc(OCCN4CCOCC4)cc3)c2)nc1,-3.08
